Experimental data from PubChem BioAssay.
Values joined by “and” are separate entries in the source; they are usually repeats but may differ in a detail not shown here. Equal entries are not always repeated. Some structures have more than one record in an assay (separate samples or runs), and their calls can disagree. Active and inactive are the calls of the source. Cut-off read from the data, not from the text of the source: active = inhibition above about 80%; inactive = the rest.

Assay: HD-MB03 medulloblastoma cell growth inhibition, synergistic combos for chromothripsis tumors, BGB or cisplatin IC20 combos (AID 1671455);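 note: 0% = vehicle DMSO and 100% = high DMSO as cytotoxic control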
Conditions: HD-MB03 medulloblastoma cells, measured here: combo with cisplatin at IC20, at 0.5 µM, stronger effect = higher value

| Compound | inhibition |
| --- | --- |
| CC(Oc1cc(-c2cnn(C3CCNCC3)c2)cnc1N)c1c(Cl)ccc(F)c1Cl (stereo unspecified) | 13.3% |
| O=C(O)c1cc2cccc([N+](=O)[O-])c2[nH]1 | 1.4% |
| O=c1[nH]c(=O)n(C2CC(O)C(CO)O2)cc1I (stereo unspecified) | -7.71% |

Assay: UWB1.289 ovarian carcinoma cell growth inhibition, synergistic combos for chromothripsis tumors, BGB or cisplatin combos (AID 1671456);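 note: cells exposed to compound for four days; 0% = vehicle DMSO and 100% = killing by high DMSO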
Conditions: UWB1.289 ovarian carcinoma cells, at 0.5 µM, stronger effect = higher value

| Compound | inhibition |
| --- | --- |
| COc1ccccc1S(=O)(=O)Nc1ccc2c(c1)CN(C)C(=O)N2 | -14.3% (inactive) |
| Cc1cc(C#N)cc(C)c1Oc1nc(Nc2ccc(C#N)cc2)nc(N)c1Br | 1.48% (inactive) |
| Nc1ncn(C2OC(CO)C(O)C2O)c(=O)n1 (stereo unspecified) | 18.4% (inactive) |
| Cc1cc(C)c(Nc2ccnc(Nc3ccc(C#N)cc3)n2)c(C)c1 | -2.26% (inactive) |
| COc1ccc(CC(N)C(=O)NC2C(CO)OC(n3cnc4c(N(C)C)ncnc43)C2O)cc1 (stereo unspecified) | 50% (inactive) and 83.6% (active) |
| O=c1ccn(C2OC(CO)C(O)C2O)c(=O)[nH]1 (stereo unspecified) | 16.3% (inactive) and -6.23% (inactive) |
| CC=C1NC(=O)C2CSSCCC=CC(CC(=O)NC(C(C)C)C(=O)N2)OC(=O)C(C(C)C)NC1=O (stereo unspecified) | 97.4% (active) and 98.3% (active) |
| CN(C)CC(=O)Nc1ccc2[nH]c(=O)c3ccccc3c2c1 | 3.12% (inactive) and 0.71% (inactive) and -1.11% (inactive) |
| CC1OC(n2cc(F)c(=O)[nH]c2=O)C(O)C1O (stereo unspecified) | -6.51% (inactive) |
| Nc1ccn(C2OC(CO)C(O)C2(F)F)c(=O)n1 (stereo unspecified) | 36.9% (inactive) and 40.6% (inactive) and 36.4% (inactive) |
| Cc1cn(C2CC(N=[N+]=[N-])C(CO)O2)c(=O)[nH]c1=O (stereo unspecified) | -6.97% (inactive) and -2.38% (inactive) |
| CC(C=CC(=O)NO)=CC(C)C(=O)c1ccc(N(C)C)cc1 (stereo unspecified) | 67.5% (inactive) |
| NC(=S)NN=Cc1ncccc1N | -4.48% (inactive) |
| CC(C)(C#N)c1ccc(N2C(=O)OCc3cnc4ccc(-c5cnc6ccccc6c5)cc4c32)cc1 | 5.6% (inactive) |
| CC1CN(c2c(F)c(N)c3c(=O)c(C(=O)O)cn(C4CC4)c3c2F)CC(C)N1 (stereo unspecified) | 8.04% (inactive) |
| CCCCN(Cc1ccc(C(=O)NO)cc1)C(=O)Nc1ccccc1 | 11.9% (inactive) and 3.45% (inactive) |
| O=c1[nH]cnc2c1ncn2C1OC(CO)C(O)C1O (stereo unspecified) | -11.2% (inactive) and -3.6% (inactive) |
| Cc1cc(C=CC#N)cc(C)c1Nc1ccnc(Nc2ccc(C#N)cc2)n1 | 1.47% (inactive) |
| CC(Oc1cc(-c2cnn(C3CCNCC3)c2)cnc1N)c1c(Cl)ccc(F)c1Cl (stereo unspecified) | 11.5% (inactive) |
| O=C(O)c1cc2cccc([N+](=O)[O-])c2[nH]1 | -15.9% (inactive) |
| O=c1[nH]c(=O)n(C2CC(O)C(CO)O2)cc1I (stereo unspecified) | -5.21% (inactive) |

Same assay, conditions: UWB1.289 ovarian carcinoma cells, measured here: inhibition with BGB combination, at 0.05 µM, stronger effect = higher value

| Compound | inhibition |
| --- | --- |
| COc1ccccc1S(=O)(=O)Nc1ccc2c(c1)CN(C)C(=O)N2 | -45% |
| Cc1cc(C#N)cc(C)c1Oc1nc(Nc2ccc(C#N)cc2)nc(N)c1Br | -24.8% |
| Nc1ncn(C2OC(CO)C(O)C2O)c(=O)n1 (stereo unspecified) | 8.02% |
| Cc1cc(C)c(Nc2ccnc(Nc3ccc(C#N)cc3)n2)c(C)c1 | -10.8% |
| COc1ccc(CC(N)C(=O)NC2C(CO)OC(n3cnc4c(N(C)C)ncnc43)C2O)cc1 (stereo unspecified) | -13.6% and -16.5% |
| O=c1ccn(C2OC(CO)C(O)C2O)c(=O)[nH]1 (stereo unspecified) | -2.12% and -33.8% |
| CC=C1NC(=O)C2CSSCCC=CC(CC(=O)NC(C(C)C)C(=O)N2)OC(=O)C(C(C)C)NC1=O (stereo unspecified) | 65.5% and 83.9% |
| CN(C)CC(=O)Nc1ccc2[nH]c(=O)c3ccccc3c2c1 | -1.46% and -11.5% and -12.3% |
| CC1OC(n2cc(F)c(=O)[nH]c2=O)C(O)C1O (stereo unspecified) | -35.5% |
| Nc1ccn(C2OC(CO)C(O)C2(F)F)c(=O)n1 (stereo unspecified) | -8.95% and 6.66% and -8.78% |
| Cc1cn(C2CC(N=[N+]=[N-])C(CO)O2)c(=O)[nH]c1=O (stereo unspecified) | -33.2% and -11.1% |
| CC(C=CC(=O)NO)=CC(C)C(=O)c1ccc(N(C)C)cc1 (stereo unspecified) | -6.23% |
| NC(=S)NN=Cc1ncccc1N | -19.9% |
| CC(C)(C#N)c1ccc(N2C(=O)OCc3cnc4ccc(-c5cnc6ccccc6c5)cc4c32)cc1 | -17% |
| CC1CN(c2c(F)c(N)c3c(=O)c(C(=O)O)cn(C4CC4)c3c2F)CC(C)N1 (stereo unspecified) | 0.724% |
| CCCCN(Cc1ccc(C(=O)NO)cc1)C(=O)Nc1ccccc1 | 1.66% and 3.63% |
| O=c1[nH]cnc2c1ncn2C1OC(CO)C(O)C1O (stereo unspecified) | -39.3% and 0.127% |
| Cc1cc(C=CC#N)cc(C)c1Nc1ccnc(Nc2ccc(C#N)cc2)n1 | -12.2% |
| CC(Oc1cc(-c2cnn(C3CCNCC3)c2)cnc1N)c1c(Cl)ccc(F)c1Cl (stereo unspecified) | 17.9% |
| O=C(O)c1cc2cccc([N+](=O)[O-])c2[nH]1 | -35.8% |
| O=c1[nH]c(=O)n(C2CC(O)C(CO)O2)cc1I (stereo unspecified) | -13.3% |

Same assay, conditions: UWB1.289 ovarian carcinoma cells, measured here: inhibition with cisplatin combination, at 0.05 µM, stronger effect = higher value

| Compound | inhibition |
| --- | --- |
| COc1ccccc1S(=O)(=O)Nc1ccc2c(c1)CN(C)C(=O)N2 | -24.9% |
| Cc1cc(C#N)cc(C)c1Oc1nc(Nc2ccc(C#N)cc2)nc(N)c1Br | 0.893% |
| Nc1ncn(C2OC(CO)C(O)C2O)c(=O)n1 (stereo unspecified) | -5.92% |
| Cc1cc(C)c(Nc2ccnc(Nc3ccc(C#N)cc3)n2)c(C)c1 | -7.91% |
| COc1ccc(CC(N)C(=O)NC2C(CO)OC(n3cnc4c(N(C)C)ncnc43)C2O)cc1 (stereo unspecified) | -12.2% and -18.5% |
| O=c1ccn(C2OC(CO)C(O)C2O)c(=O)[nH]1 (stereo unspecified) | 36.9% and -21.3% |
| CC=C1NC(=O)C2CSSCCC=CC(CC(=O)NC(C(C)C)C(=O)N2)OC(=O)C(C(C)C)NC1=O (stereo unspecified) | 79.2% and 89.7% |
| CN(C)CC(=O)Nc1ccc2[nH]c(=O)c3ccccc3c2c1 | -5.87% and -5.94% and -12.4% |
| CC1OC(n2cc(F)c(=O)[nH]c2=O)C(O)C1O (stereo unspecified) | -17.5% |
| Nc1ccn(C2OC(CO)C(O)C2(F)F)c(=O)n1 (stereo unspecified) | 34.8% and 31% and 33.4% |
| Cc1cn(C2CC(N=[N+]=[N-])C(CO)O2)c(=O)[nH]c1=O (stereo unspecified) | -13% and -8.1% |
| CC(C=CC(=O)NO)=CC(C)C(=O)c1ccc(N(C)C)cc1 (stereo unspecified) | 29.6% |
| NC(=S)NN=Cc1ncccc1N | -12.6% |
| CC(C)(C#N)c1ccc(N2C(=O)OCc3cnc4ccc(-c5cnc6ccccc6c5)cc4c32)cc1 | -6.61% |
| CC1CN(c2c(F)c(N)c3c(=O)c(C(=O)O)cn(C4CC4)c3c2F)CC(C)N1 (stereo unspecified) | -2.03% |
| CCCCN(Cc1ccc(C(=O)NO)cc1)C(=O)Nc1ccccc1 | -1.43% and -3.86% |
| O=c1[nH]cnc2c1ncn2C1OC(CO)C(O)C1O (stereo unspecified) | -26% and -16.8% |
| Cc1cc(C=CC#N)cc(C)c1Nc1ccnc(Nc2ccc(C#N)cc2)n1 | 6.05% |
| CC(Oc1cc(-c2cnn(C3CCNCC3)c2)cnc1N)c1c(Cl)ccc(F)c1Cl (stereo unspecified) | 12.8% |
| O=C(O)c1cc2cccc([N+](=O)[O-])c2[nH]1 | 40% |
| O=c1[nH]c(=O)n(C2CC(O)C(CO)O2)cc1I (stereo unspecified) | -14.8% |
